From PubChem
Hits are enriched below; roughly 1.5% of the tested compounds scored in any of these assays.
S1P4 antagonist: antagonists of human S1P4 receptor; S1P4-expressing cells, antagonist mode, reporter read-out; inhibition, % at 4.98 µM; AID 1510; 220,000 compounds, 0.26% hits; O95977; in the data active = inhibition above about 29%
Insulin prom up: MIN6 insulin promoter up-regulation; 190,000 compounds, 0.3% hits; z-score at 5 µM; MIN6 insulin promoter-GFP reporter, high-content imaging; active compounds read high;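 active = z-score above 3 at 5 µM with at least 500 cells counted in the well; inconclusive = wells under 500 cells, flagged as cytotoxic or low count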
Hsp70 activator: switches on Hsp70 transcription | 200,000 compounds, 0.04% hits | activation, % at 10 µM | HeLa Hsp70 promoter luciferase reporter, luminescence; scaled: vehicle 0, proteasome-inhibitor control 100%;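 active = activation above the mean across all tested compounds plus 3 SD, cutoff set per campaign, cut at about 5.5% in these data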
INS promoter inh: TRM-6 insulin promoter activity inhibition | TRM-6 cells (human fetal islet line), insulin promoter-eGFP reporter, imaging; reporter expression induced with tamoxifen | inhibition, % at 2 µM | 130,000 compounds, 0.9% hits | AID 1273;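 active = inhibition above the mean plus 3 SD, with well images judged a real hit on visual review, cut at about 60% in these data, passing the limit was not always enough; inconclusive = inhibition over the cutoff but images rejected on review; inactive = inhibition not above the cutoff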
S1P3 antag-1: antagonists of human S1P3 receptor; inhibition, % at 4.98 µM; CHO S1P3 NFAT-BLA reporter, FRET fluorescence, antagonist mode; Q99500; 170,000 compounds, 0.27% hits; AID 485;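 active = inhibition above the plate cutoff, the mean inhibition of test wells on that plate plus 3 SD, cut at about 28% in these data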;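 note: cells challenged with S1P at its EC80 of 0.8 µM; blue over green emission ratio from cleaved BLA substrate after 4 h stimulation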
Target sequence (Q99500 whole entry, looked up): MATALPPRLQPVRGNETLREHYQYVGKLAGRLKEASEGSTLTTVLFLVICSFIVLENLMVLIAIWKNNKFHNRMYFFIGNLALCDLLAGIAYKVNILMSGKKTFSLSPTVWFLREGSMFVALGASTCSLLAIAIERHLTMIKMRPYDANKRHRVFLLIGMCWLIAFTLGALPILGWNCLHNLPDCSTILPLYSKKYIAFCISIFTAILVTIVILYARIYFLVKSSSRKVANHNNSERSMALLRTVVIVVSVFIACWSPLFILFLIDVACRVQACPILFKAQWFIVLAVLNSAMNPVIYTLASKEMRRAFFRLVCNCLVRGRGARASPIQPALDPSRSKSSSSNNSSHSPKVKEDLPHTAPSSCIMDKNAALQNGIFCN
S1P4 ag: human S1P4 receptor agonism | O95977 | S1P4-expressing cell line, agonist reporter assay | activation, % at 4.98 µM | 220,000 compounds, 0.35% hits; in the data active = activation above about 11%
S1P3 antag-2: confirmation of human S1P3 receptor antagonists | 240 compounds, 30% hits | shares compounds with S1P3 antag-1 | CHO S1P3 NFAT-BLA reporter, FRET, antagonist mode | AID 1429 | inhibition, % at 4.98 µM;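 active = inhibition above the hit threshold that was computed for the earlier primary screen, cut at about 30% in these data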
Numbers stand for hits; - = inactive; ? = inconclusive; . = no result given.

SMILES | S1P4 antagonist | Insulin prom up | Hsp70 activator | INS promoter inh | S1P3 antag-1 | S1P4 ag | S1P3 antag-2
Cc1cc(C)nc(-n2ncc3c2CC(c2cccc(Cl)c2)CC3=O)n1 (stereo not given) | - | - | - | - | - | - | .
COc1ccccc1Cn1c(=O)c2ccccc2n2c(SCc3csc(C)n3)nnc12 | - | - | - | . | . | - | .
O=NN(CCc1ccncc1)c1ccc(OCc2ccccc2)cc1 | - | . | - | - | 33 | - | -
O=C1C(c2ccc(F)cc2)N(C2CCCCC2)C(=O)CN1C1CCCC1 (stereo not given) | - | - | - | - | . | - | .
O=C(c1ccccc1)c1ccc2c(c1)OCCOCCOCCOCCO2 | - | - | . | . | 29 | - | -
O=C(NCC(=O)N(CCN1CCOCC1)C(C(=O)NC1CCCC1)c1ccccc1)c1cccs1 (stereo not given) | - | - | - | . | - | - | .
CCOc1ccc2c(c1)[N+](C)(C)C(C)(C)C=C2C | - | - | - | - | - | - | .
O=C(CSc1nc(C2CCCCC2)n(-c2ccccc2)n1)NCC(F)(F)F | - | - | - | - | 51 | - | -
CCOc1ccccc1OCC(=O)Nc1nc2ccccc2[nH]1 | - | - | - | - | - | - | .
CCc1cc(=O)oc2c(CN3CCCC3)c(O)c(Cl)cc12 | - | - | - | ? | . | - | .
CCOC(=O)c1sc(-c2ccccn2)nc1C | - | - | - | - | - | - | .
Cc1ccc2cc(/C=N/Nc3nc4ccccc4[nH]3)c(Cl)nc2c1 | - | - | - | . | 46.4 | - | -
COc1ccc(C(=O)Nc2ccc3c(c2)C(=O)c2ccccc2C3=O)cc1OC | - | . | - | . | - | - | .
CC(C(=O)Nc1cccc(Br)c1)c1ccc([N+](=O)[O-])cc1 (stereo not given) | - | - | - | - | 30 | - | -
O=C(CSc1cccc[n+]1[O-])c1cc(Cl)ccc1Cl | - | - | - | - | - | - | .
Cc1ccc(NC(=O)c2c(C)nn(-c3ccccc3)c2Cl)cc1 | - | - | - | . | - | - | .
CC1(C)OC(=O)C(=CNCCc2ccc(O)cc2)C(=O)O1 | - | . | - | . | 28 | - | -
Cc1cccc2cc(COC(=O)COc3ccccc3)c(=O)[nH]c12 | - | - | - | . | - | - | .
C[C@H]1COc2c(C3(N)CC3)c(F)cc3c(=O)c(C(=O)O)cn1c23 | - | - | - | . | - | - | .
O=C(COC(=O)c1ccc(F)cc1)Nc1ccc(Cl)cn1 | - | - | . | . | - | - | .
COc1ccc(CN(CC2CCC(C(=O)O)CC2)C(=S)Nc2cc(C)ccc2C)cc1 (stereo not given) | - | - | - | . | 33 | - | -
O=C(O)C1CC=CCC1C(=O)Nc1ccccc1C(=O)N1CCN(c2ccc(Cl)cc2)CC1 (stereo not given) | - | - | - | . | - | - | .
COc1ccc(-n2c(C)cc(/C=N/Nc3nnc(C)n3N)c2C)cc1 | - | - | - | - | 31 | - | -
Cn1/c(=N/NC(=O)c2ccccc2Br)sc2ccccc21 | - | - | - | . | - | - | .
CN(CCNC(=O)c1cn(C)c2ccc(S(=O)(=O)N(C)C)cc2c1=O)CCc1ccccc1 | - | - | - | . | - | - | .
SMILES | S1P4 antagonist | Insulin prom up | Hsp70 activator | INS promoter inh | S1P3 antag-1 | S1P4 ag | S1P3 antag-2
C/C(=N/NC(=O)c1ccccn1)c1ccco1 | - | - | - | - | . | - | .
CSc1ccc(/C=C/c2cc(=O)c3ccccc3[nH]2)cc1 | - | - | - | - | 30 | - | -
C/C(=N/NC(=O)c1cc(-c2ccc(Cl)s2)[nH]n1)c1ccco1 | - | - | . | . | 32 | - | -
Cc1sc(NC(=O)C2C3CCC(O3)C2C(=O)O)nc1-c1ccc(CC(C)C)cc1 (stereo not given) | - | - | - | - | 106 | - | -
COc1ccccc1C1CN(c2ccccc2)N=C1c1cccs1 (stereo not given) | - | - | - | - | . | - | .
CCOc1ccc(-c2nnc(SCC(=O)Nc3cc(C)on3)o2)cc1 | - | - | - | . | 33 | - | -
c1ccc(Cc2nnc3n2N=C(c2ccccc2)CS3)cc1 | - | - | - | . | 29.0 | - | -
COc1cc(/C=C(/C#N)C(=O)c2c(C)[nH]c3ccccc23)ccc1OCC#N | - | - | . | . | 30 | - | -
Cc1ccn2cc(C(=O)NCc3ccco3)nc2c1 | - | - | - | - | 29.5 | - | -
CCc1ccc2c(c1)/C(=N/N(C)C(=S)NC)C(=O)N2 | - | - | - | . | . | - | .
COC(=O)c1ccccc1NC(=O)N1CCN(c2ccc(F)cc2)CC1 | - | - | - | . | - | - | .
COc1cccc(-n2nc(C(N)=O)c(O)cc2=O)c1 | - | - | - | - | - | - | .
COc1ccc(OCC(=O)Nc2ccc3c(c2)nc(CCN2CCOCC2)n3C)cc1 | - | - | - | . | - | - | .
CCCCN1/C(=C/c2ccc3ccccc3[n+]2CC)Sc2ccccc21 | - | ? | - | . | 30 | - | -
COCCNC(=S)N/N=C/c1ccc(-c2ccc([N+](=O)[O-])cc2)o1 | - | . | . | . | 31 | - | 32
O=C(NC1CCCC1)c1cc(COc2ccc3ncccc3c2)on1 | - | ? | . | . | 35 | - | -
CN(C(=O)CC1C(=O)NCCN1CC(c1ccccc1)c1ccccc1)C(C1CC1)C1CC1 (stereo not given) | - | - | . | . | 29 | - | -
CCN1/C(=C/c2ccc3cc(C)ccc3[n+]2CC)Sc2cc(C)ccc21 | - | ? | - | - | 38.6 | - | -
CC1CCCCN1C(=O)COc1ccc2ccc(=O)oc2c1 (stereo not given) | - | - | - | . | - | - | .
COc1cccc(OC)c1C(=O)Nc1nc2cc3c(cc2s1)OCO3 | - | - | . | . | 33 | - | -
Cc1ccc(S(=O)(=O)NCc2ccncc2)c(C)c1C | - | - | - | - | 35 | - | -
COc1cc(/C=N\Nc2nc3ccccc3[nH]2)cc(OC)c1OC | - | - | - | . | . | - | .
COCC(=O)Nc1cc([N+](=O)[O-])ccc1C | - | - | - | - | . | - | .
C=CCNc1nc(-c2ccc([N+](=O)[O-])cc2)cs1 | - | - | - | - | 29 | - | -
CC(=O)Nc1ccc(S(=O)(=O)N2C(=O)c3cccc4cccc2c34)cc1 | - | - | . | . | - | - | .
Cc1ccc2nc(C)c3c(c2c1)COC3 | - | - | - | - | 30 | - | -
Nc1c2c(nc3ccc(Br)cc13)N(c1ccccc1)CC2 | - | . | - | - | . | - | .
CC(O)c1nc2ccccc2n1CC(=O)Nc1ccc(F)cc1Cl (stereo not given) | - | - | - | . | - | - | .
O=C1N/C(=C\c2ccc(O)cc2)C(O)=C1C=NCc1ccccc1 | - | . | - | - | 29 | - | -
